Assay outcomes as filed in PubChem.
Compounds with a hit are over-represented: about 0.9% of the library has one in this group of screens.
CDC25B CDK2 inh = primary biochemical HTRF screen for blockers of M-phase inducer phosphatase 2 binding to CDK2/cyclin A; P30305+P24941; HTRF CDC25B-CDK2/CyclinA binding, anti-His/anti-Flag; active compounds read high; z-score (test concentration not listed); actives 0.72% (n = 94,000); AID 1259370, 2018; in the data active = z-score above about 3.2
HIV TAR-Tat = TAR RNA-Tat peptide displacers, HIV-1, primary screen, biochemical, FRET, FAM/TAMRA-labeled Tat; HIV-1 TAR RNA, Tat peptide displacement FRET; active compounds read high; z-score (concentration not given with the values); actives 0.6% (n = 100,000); active = z-score of 3 or more in at least 2 runs
* hit, by the source's call.

`O=C(c1cccnc1)N(c1ccc2oc(=O)sc2c1)S(=O)(=O)c1cccs1` gave CDC25B CDK2 inh -3.07 and HIV TAR-Tat -0.77.
For CC(C)c1ccc(S(=O)(=O)c2nnn3c2nc(NCC2CCCO2)c2sccc23)cc1 (centres undefined) the results were HIV TAR-Tat -0.69.
`CCS(=O)(=O)N1CCCc2ccc(NS(=O)(=O)c3cc(F)ccc3F)cc21` gave HIV TAR-Tat -0.35.
CC(C)=CC[C@@H](OC(=O)C=C(C)C)C1=CC(=O)c2c(O)ccc(O)c2C1=O was read as HIV TAR-Tat 22.8*.
C=CCSCC=C was read as HIV TAR-Tat 15.2*.
For O=C(CCCC(=O)OCC(F)(F)C(F)F)Nc1ccc(OC(=O)CCCC(=O)OCC(F)(F)C(F)F)cc1 the results were CDC25B CDK2 inh -1.91.
`COc1cccc(O)c1O` gave HIV TAR-Tat 13.4*.
For CC(=O)N1N=C(c2cccc3ccccc23)OC1c1cc(C)nc2ccccc12 (centres undefined) the results were HIV TAR-Tat 0.06.
Screening Cc1cc(SCC(=O)Nc2sc3c(c2C(N)=O)CCCC3)ncn1 returned CDC25B CDK2 inh 0.21 and HIV TAR-Tat 0.32.
`Cc1[nH]n2c(=O)cc(CSc3nnnn3-c3ccccc3)nc2c1-c1ccc(Cl)cc1` gave CDC25B CDK2 inh -2.16 and HIV TAR-Tat 23.5*.
Screening O=C1N(Cc2ccccc2)c2ccccc2S(=O)(=O)N1c1cc(F)ccc1F returned HIV TAR-Tat 1.32.
COc1ccc(C2CC(=O)N3CN(c4ccc(Cl)cc4)CSC3=C2C#N)c(OC)c1 (centres undefined) was read as CDC25B CDK2 inh 5.97* and HIV TAR-Tat 0.43.
`O=C(Nc1ccc(Br)cc1)N1CCSc2ncccc21` gave HIV TAR-Tat 0.44.
For O=c1c(O)cc([C@H]2Oc3cc(O)cc(O)c3C[C@H]2O)cc2c([C@H]3Oc4cc(O)cc(O)c4C[C@H]3O)cc(O)c(O)c12 the results were HIV TAR-Tat 17.8*.
For CSc1ccccc1NC(=S)Nc1ccc(Cl)cc1 the results were CDC25B CDK2 inh -1.53.
Cc1ccccc1CSc1nc2c(c(=O)[nH]1)C(c1ccc(O)c(O)c1)CC(=O)N2 (centres undefined) was read as CDC25B CDK2 inh 2.85 and HIV TAR-Tat 25.2*.
`CC(=O)Nc1cccc(OCc2cc(=O)n3oc(C)cc3n2)c1` gave CDC25B CDK2 inh -1.96 and HIV TAR-Tat 8.06*.
CN(C)CCNC(=O)c1ccc(NC2=NC3CS(=O)(=O)CC3S2)cc1 (centres undefined) was read as HIV TAR-Tat 2.12.
Screening COc1ccc(OC)c(CN2CCc3nc(Nc4ccc5c(c4)OCO5)ncc3C2)c1 returned HIV TAR-Tat 0.14.
OCCNCc1cccc(Oc2nnnn2-c2ccccc2)c1 was read as HIV TAR-Tat 0.8.
O=C(Cn1c(=S)[nH]c2ccccc2c1=O)N1CCOCC1 was read as CDC25B CDK2 inh -0.88.
For Oc1cccc(Nc2nc(-c3cccnc3)cs2)c1 the results were CDC25B CDK2 inh -1.45 and HIV TAR-Tat 2.75.
Cc1cc(C)n(Cc2c(C(=O)NC(C)C)noc2C)n1 was read as HIV TAR-Tat 1.6.
`O=C(CSc1ncnc2c1sc1cccc(F)c12)N1CCCCC1` gave HIV TAR-Tat -0.7.
Screening Cc1ccc(CSc2nc(=O)c3c(n2C)NC(=O)CC3c2ccc(O)c(O)c2)cc1 (centres undefined) returned CDC25B CDK2 inh -0.12 and HIV TAR-Tat 25.8*.
Screening Cc1[nH]c(=O)[nH]c(=O)c1S(=O)(=O)N1CCc2ccccc2C1 returned HIV TAR-Tat -0.8.
For COC(=O)c1cc(S(=O)(=O)N2c3ccccc3CC2C)c[nH]1 (centres undefined) the results were HIV TAR-Tat 21.6*.
Screening COc1ccc(NC(=O)C(C)Sc2nnc(Cc3c(C)nc4c(C)cccn4c3=O)n2C)cc1 (centres undefined) returned CDC25B CDK2 inh 7.15* and HIV TAR-Tat -0.94.
COc1ccc(-c2nc3c(c(=O)[nH]2)Cc2cc(Br)cc(OC)c2O3)cc1O was read as CDC25B CDK2 inh -1.76 and HIV TAR-Tat 1.72.
Screening CN1CCC(N(C)C(=O)C(=O)c2c[nH]c3ccccc23)CC1 returned CDC25B CDK2 inh -2.15.
Cc1ccccc1NC(=O)Nc1sc2nc3n(c(=O)c2c1C)CCC(C)CC3 (centres undefined) was read as CDC25B CDK2 inh 11.5* and HIV TAR-Tat 0.07.
